Reference: PubChem BioAssay (NCATS)
Inconclusive results are not listed. A call without a number means that no potency is given here. Calls of active or inactive are those of the source. The call rests on the fitted dose curve; in most records, active means well fitted inhibition curve with a large enough effect; inconclusive means small, poorly fitted or top-dose-only effect; inactive means flat fitted curve, though single readings scatter.

system: PAD; experiment: qHTS profiling for inhibitors of Plasmodium falciparum proliferation (AID 504749); further: nearly all actives have a fitted effect of over 60% in size; details: P. falciparum in erythrocytes, SYBR Green DNA, 72 h; series mostly up to 28.7 µM
Method in brief: (§1)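 P. falciparum-infected erythrocytes (0.3% parasitemia, 2.5% hematocrit) incubated with compound 72 h at 37 C, 5% CO2. Parasite DNA detected by SYBR Green after lysis, overnight at room temperature; normalised to 0.29 uM artemisinin and DMSO.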
Potency means the concentration at half of the fitted maximal effect.

SMILES | Potency
CCCC(=O)Nc1ncnc2c1ncn2C1OC2COP(=O)(O)OC2C1OC(=O)CCC (stereo not drawn) | inactive
CCCCCCCCCCCCCC[n+]1ccc(C)cc1 | 3550 nM (active)
C[C@]12CCC(=O)C=C1CC[C@@H]1[C@@H]2[C@@H](O)C[C@@]2(C)[C@H]1CC[C@]2(O)C(=O)COP(=O)(O)O | inactive
CC(NNC(=O)c1ccccc1)c1ccccc1 (stereo not drawn) | inactive
COC(C(=O)C(O)C(C)O)C1Cc2cc3cc(OC4CC(OC5CC(O)C(O)C(C)O5)C(O)C(C)O4)c(C)c(O)c3c(O)c2C(=O)C1OC1CC(OC2CC(OC3CC(C)(O)C(O)C(C)O3)C(O)C(C)O2)C(O)C(C)O1 (stereo not drawn) | 224 nM (active)
Nc1c(N=Nc2ccc(-c3ccc(N=Nc4cc(S(=O)(=O)O)c5ccccc5c4N)cc3)cc2)cc(S(=O)(=O)O)c2ccccc12 | inactive
Cc1c(C)c2c(c(C)c1O)CC[C@@](C)(CCC[C@H](C)CCC[C@H](C)CCCC(C)C)O2 | inactive
CC(C)N=c1cc2n(-c3ccc(Cl)cc3)c3ccccc3nc-2cc1Nc1ccc(Cl)cc1 | inactive
COC(=O)[C@H]1[C@H]2C[C@@H]3c4[nH]c5ccccc5c4CCN3C[C@H]2C[C@@H](OC(=O)c2cc(OC)c(OC)c(OC)c2)[C@@H]1OC | 251 nM (active)
CC1=C(/C=C/C(C)=C/C=C/C(C)=C/C=C/C=C(C)/C=C/C=C(C)/C=C/C2=C(C)CCCC2(C)C)C(C)(C)CCC1 | inactive
Cc1cn([C@H]2C[C@H](O)[C@@H](CO)O2)c(=O)[nH]c1=O | inactive
CCCCCCCCCCCCCCCC(=O)OCC(COC(=O)CCCCCCCCCCCCCCC)OC(=O)CCCCCCCCCCCCCCC | inactive
CC(C(=O)O)c1ccc(N2Cc3ccccc3C2=O)cc1 (stereo not drawn) | inactive
CC(C)=O | inactive
Cc1c(C)c2c(c(C)c1O)CC[C@@](C)(CCC[C@@H](C)CCC[C@@H](C)CCCC(C)C)O2 | inactive
CO[C@H](C(=O)[C@@H](O)[C@@H](C)O)C1Cc2cc3cc(O[C@H]4C[C@@H](O[C@H]5C[C@@H](O)[C@H](O)[C@@H](C)O5)[C@@H](O)[C@@H](C)O4)c(C)c(O)c3c(O)c2C(=O)[C@H]1O[C@H]1C[C@@H](O[C@H]2C[C@@H](O[C@H]3C[C@](C)(O)[C@H](O)[C@@H](C)O3)[C@H](O)[C@@H](C)O2)[C@H](O)[C@@H](C)O1 (stereo partly drawn) | 158 nM (active)
O=C(O)CN(CCN(CC(=O)O)CC(=O)O)CC(=O)O | inactive
CCC(=O)NCCC1CCc2ccc3c(c21)CCO3 (stereo not drawn) | inactive
CCOc1ccc2c(c1)C(C)=CC(C)(C)N2 | inactive
COCC(=O)Nc1cc(Sc2ccccc2)ccc1N=C(NC(=O)OC)NC(=O)OC | inactive
Cc1cc(C(=O)NNCc2ccccc2)no1 | inactive
IC(I)I | inactive
C=CCSSSCC=C | inactive
CCCCCCC(O)C/C=C/CCCCCCCC(=O)O (stereo not drawn) | inactive
C[C@]12O[C@H](C[C@]1(O)CO)n1c3ccccc3c3c4c(c5c6ccccc6n2c5c31)CNC4=O | 251 nM (active)
CC1=CCC(C(C)(C)O)CC1 (stereo not drawn) | inactive

system: PC15; experiment: as above; details: P. falciparum in erythrocytes, SYBR Green DNA, 72 h; series mostly up to 28.7 µM
Method in brief: as §1

SMILES | Potency
CCCC(=O)Nc1ncnc2c1ncn2C1OC2COP(=O)(O)OC2C1OC(=O)CCC (stereo not drawn) | inactive
CCCCCCCCCCCCCC[n+]1ccc(C)cc1 | 4470 nM (active)
C[C@]12CCC(=O)C=C1CC[C@@H]1[C@@H]2[C@@H](O)C[C@@]2(C)[C@H]1CC[C@]2(O)C(=O)COP(=O)(O)O | inactive
CC(NNC(=O)c1ccccc1)c1ccccc1 (stereo not drawn) | inactive
COC(C(=O)C(O)C(C)O)C1Cc2cc3cc(OC4CC(OC5CC(O)C(O)C(C)O5)C(O)C(C)O4)c(C)c(O)c3c(O)c2C(=O)C1OC1CC(OC2CC(OC3CC(C)(O)C(O)C(C)O3)C(O)C(C)O2)C(O)C(C)O1 (stereo not drawn) | 501 nM (active)
Nc1c(N=Nc2ccc(-c3ccc(N=Nc4cc(S(=O)(=O)O)c5ccccc5c4N)cc3)cc2)cc(S(=O)(=O)O)c2ccccc12 | inactive
Cc1c(C)c2c(c(C)c1O)CC[C@@](C)(CCC[C@H](C)CCC[C@H](C)CCCC(C)C)O2 | inactive
CCOC(=O)C1=C(C)NC(C)=C(C(=O)OCC)C1c1ccccc1C=CC(=O)OC(C)(C)C | 10000 nM (active)
COC(=O)[C@H]1[C@H]2C[C@@H]3c4[nH]c5ccccc5c4CCN3C[C@H]2C[C@@H](OC(=O)c2cc(OC)c(OC)c(OC)c2)[C@@H]1OC | 447 nM (active)
CC1=C(/C=C/C(C)=C/C=C/C(C)=C/C=C/C=C(C)/C=C/C=C(C)/C=C/C2=C(C)CCCC2(C)C)C(C)(C)CCC1 | inactive
Cc1cn([C@H]2C[C@H](O)[C@@H](CO)O2)c(=O)[nH]c1=O | inactive
C#C[C@]1(O)CC[C@H]2[C@@H]3CCC4=CCCC[C@@H]4[C@H]3C(=C)C[C@@]21CC | inactive
CCCCCCCCCCCCCCCC(=O)OCC(COC(=O)CCCCCCCCCCCCCCC)OC(=O)CCCCCCCCCCCCCCC | inactive
CC(C(=O)O)c1ccc(N2Cc3ccccc3C2=O)cc1 (stereo not drawn) | inactive
CC(C)=O | inactive
Cc1c(C)c2c(c(C)c1O)CC[C@@](C)(CCC[C@@H](C)CCC[C@@H](C)CCCC(C)C)O2 | inactive
CO[C@H](C(=O)[C@@H](O)[C@@H](C)O)C1Cc2cc3cc(O[C@H]4C[C@@H](O[C@H]5C[C@@H](O)[C@H](O)[C@@H](C)O5)[C@@H](O)[C@@H](C)O4)c(C)c(O)c3c(O)c2C(=O)[C@H]1O[C@H]1C[C@@H](O[C@H]2C[C@@H](O[C@H]3C[C@](C)(O)[C@H](O)[C@@H](C)O3)[C@H](O)[C@@H](C)O2)[C@H](O)[C@@H](C)O1 (stereo partly drawn) | 316 nM (active)
O=C(O)CN(CCN(CC(=O)O)CC(=O)O)CC(=O)O | inactive
CCC(=O)NCCC1CCc2ccc3c(c21)CCO3 (stereo not drawn) | inactive
CCOc1ccc2c(c1)C(C)=CC(C)(C)N2 | inactive
COCC(=O)Nc1cc(Sc2ccccc2)ccc1N=C(NC(=O)OC)NC(=O)OC | inactive
Cc1cc(C(=O)NNCc2ccccc2)no1 | inactive
IC(I)I | inactive
C=CCSSSCC=C | inactive
CCCCCCC(O)C/C=C/CCCCCCCC(=O)O (stereo not drawn) | inactive
C[C@]12O[C@H](C[C@]1(O)CO)n1c3ccccc3c3c4c(c5c6ccccc6n2c5c31)CNC4=O | 447 nM (active)
CC1=CCC(C(C)(C)O)CC1 (stereo not drawn) | inactive
